Bioassay records deposited in PubChem by Broad Institute.
This excerpt belongs to a sample that is enriched for hits.
Tgondii IFNg: inhibitors of Toxoplasma gondii growth with IFN-gamma; activity change, negative = inhibition, % (no concentration beside the values); Toxoplasma gondii growth in IFN-gamma-treated host cells; active compounds read low; actives 3.8% (n = 69,000); in the data active means activity change below about -70%, passing the limit was not always enough;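 further: host cells are HeLa cells infected with Toxoplasma gondii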
The depositor's hits bear a star; i = inactive; ! = not active in a repeat.

SMILES	Tgondii IFNg
O=C(O)COCCN1CCN(C(c2ccccc2)c2ccc(Cl)cc2)CC1 (centres undefined)	18
CC(=O)Nc1ccc(NC(=O)c2nc(-c3ccc(C)cc3)n3c2CCCCC3)cn1	-99*
COc1cc2nccc(Oc3ccc(NC(=O)Nc4ccc(F)cc4F)c(F)c3)c2cc1OC	-75*
Cc1ccc(S(=O)(=O)N(C)C[C@H]2Oc3cc(C#CC4CCCC4)ccc3S(=O)(=O)N([C@H](C)CO)C[C@H]2C)cc1	-64
CCc1ccccc1NC(=O)N1CCC2(CC1)c1cccn1-c1ccc(C)cc1N2CC	206
C=C(C)Cc1c(C)nc(-c2ccc(Cl)cc2)nc1OC(=S)N(CC)CC	-98*
C=CC(=O)Nc1cccc(Oc2nc(Nc3ccc(N4CCN(C)CC4)cc3)ncc2Cl)c1	-57
O=C(Nc1ccc(F)cc1)Nc1nc(SCc2ccc(F)cc2)ns1	-110*
Cc1cnn(Cc2nc(-c3ccc(NC(=O)CC4CCCC4)cc3)oc2C)c1	-15
Cc1ccc(NC(=O)c2nnn(Cc3nc(-c4cccc(Cl)c4)oc3C)c2C)cc1F	77
COc1cc2ncnc(Sc3ccc(Cl)cc3)c2cc1OC	6
C[C@H](CO)N1C[C@H](C)[C@H](CN(C)Cc2ccccc2C(=O)O)Oc2cc(-c3ccc(F)cc3)ccc2S1(=O)=O	65
C[N+](C)(CCOc1ccccc1)Cc1ccccc1	85
CO[C@H]1CN(C)C(=O)c2ccc(NC(=O)c3nc4ccccc4s3)cc2OC[C@H](C)N(Cc2cccnc2)C[C@H]1C	-113*
CN(C)C(=O)COCC12CCCOC1CCN(CC1CC1)C2 (centres undefined)	-20
Cc1ccc(S(=O)(=O)N(C)C[C@H]2Oc3cc(C#CC4CCCC4)ccc3S(=O)(=O)N([C@@H](C)CO)C[C@H]2C)cc1	-132*
CC(=O)Nc1ccc2c(c1)CCc1ccccc1-2	24
COc1ccc2c(c1)c1c(n2Cc2ccccc2)CCCC1	19
COc1cccc([C@@H]2CCCN(Cc3cc4n(n3)CCCNC4)C2)c1	-26
Cn1nccc1CN1CCC2(CC(NS(C)(=O)=O)C2)C1 (centres undefined)	5
CC(C)(C)c1ccc(C(=O)CCCN2CCC(OC(c3ccccc3)c3ccccc3)CC2)cc1	-86*
Cc1ccc(-c2coc(-c3ccc(NC(=O)Nc4ccc(F)cc4)cc3)n2)cc1	29
OC[C@H]1O[C@@H](n2cnc3c(NC4CCCC4)ncnc32)[C@H](O)[C@@H]1O	-2
COc1ccc(-c2nc(C)c(CCNC(=O)c3cccc(C(F)(F)F)c3)s2)cc1OC	i
COc1ccc(CCN2C(=O)O[C@@H]3CN(C(=O)c4ccccc4)C[C@@H]32)cc1	-6
SMILES	Tgondii IFNg
Cc1cccc(NCc2c(C#N)c3ccccc3n2C)c1	230
Cc1ccc2[nH]c3c(=O)n(CC(=O)NCc4ccccn4)cnc3c2c1	16
COc1ccc(C(=O)NCCc2sc(-c3ccc(F)cc3)nc2C)cc1	-22
CC(CCNC(=O)C(C)n1c2ccccc2c2cnn(C)c(=O)c21)N1CCCC1 (centres undefined)	0
COc1ccc(S(=O)(=O)Nc2cncc(C(=O)Nc3cc(C)ccc3C)c2)cc1OC	21
CCn1nnnc1SCC(=O)N1c2ccccc2Sc2ccccc21	-11
Cc1ccc(-n2sc(=O)n(Cc3ccc(F)cc3)c2=O)cc1	-4
COc1ccc(OC)c(CNC(=O)Cn2ncc3c(N4CCC(C)CC4)ncnc32)c1	261
O=C(O)CCCNC(=O)c1cccnc1	20
CC(C)C(=O)c1cc(-c2cnc(-c3ccnn3C)nc2)cn1CC1CC1	-20
FC(F)(F)c1cccc(NC(=S)Nc2csc(C(F)(F)F)c2-c2ccccc2)c1	-97*
CNCCC(Oc1ccc(C(F)(F)F)cc1)c1ccccc1 (centres undefined)	-86*!
COc1ccc(OC)c(-n2c(/C=C/c3ccc4c(c3)OCO4)nc3ccccc3c2=O)c1	19
CN(Cc1nc2ccc(F)cc2[nH]1)C1CCN(C(=O)c2ccccc2)CC1	0
CC(=O)N1CCc2c([nH]c3ccccc23)C12C(=O)N(C)c1ccccc12 (centres undefined)	492
Cc1oc(-c2ccc(C(=O)NCCc3ccccc3)cc2)nc1CN1CCN(c2ccccc2)CC1	-59
O=C(NCCc1csc(-c2ccc(F)cc2)n1)c1cccc(F)c1	-90*
COc1ccccc1-c1nc(Cn2ccn3nc(-c4ccc(Cl)cc4)cc3c2=O)c(C)o1	68
CC(C)COc1ccc(-c2noc(-c3c(O)c4cc(F)ccc4n(C)c3=O)n2)cc1	15
O=C(Nc1ccccc1)Nc1nc(=O)c2ccccc2s1	143
CCN1c2cc(C)ccc2-n2cccc2C12CCN(C(=O)Nc1ccccc1Cl)CC2	-110*
O=c1cc(-c2ccc(O)cc2)oc2ccc(O)cc12	-87*
Cc1nn(Cc2nc(-c3ccc(NC(=O)c4ccc(C#N)cc4)cc3)oc2C)c(C)c1C	184
CNC(=O)c1cc2c(nc1NC(C)C)CCN(C(=O)Nc1ccccc1)CC2	10
Cc1nc(-c2cccc(F)c2)sc1CCNS(=O)(=O)c1ccc2c(c1)CCCC2	50
SMILES	Tgondii IFNg
O=C1C2C(C(=O)N1c1nccs1)C1c3ccccc3C2C2C=CC=CC21 (centres undefined)	-4
CC(=O)Nc1cccc(-c2ccccc2-c2nnc(C)s2)c1	-23
CNC(=O)Cc1ccc(-c2c(Cl)cccc2OC)cc1	2
CN1c2ccccc2C(=O)N2CCc3c([nH]c4ccccc34)C21 (centres undefined)	-80*
O=C(Nc1ccccc1O)C1=CC2(CCNCC2)Oc2ccccc21	3
Cc1ccc(S(=O)(=O)N(C)c2cncc(C(=O)N3CCCCCC3)c2)cc1	-11
CCN1CCn2c(-c3ccccc3)cnc2C12CCN(C(=O)c1cscn1)CC2	-48
Cc1oc(-c2ccc(C(=O)NCCC3=CCCCC3)cc2)nc1CN1CCN(c2ccccc2)CC1	-50
Cc1nc(-c2cccc(F)c2)sc1CCNC(=O)c1ccc(Cl)cc1	-4
CN1CC(=O)N(c2cccc(F)c2)CC12CCN(C(=O)c1cccs1)C2 (centres undefined)	10
O=C(O)c1ccccc1C1CCN(C(=O)Cc2c[nH]c3ccccc23)C1 (centres undefined)	-42
Cc1ccc(C)c(-c2[nH]ncc2CN(C)Cc2snnc2C)c1	-16
Cc1nc(OCC(=O)Nc2cccc(Br)c2)c2ccccc2n1	-15
Cn1cnc2c1C(C(=O)O)CN(C(=O)c1ccc3c(c1)OCO3)C2 (centres undefined)	11
CCC(=O)Nc1ccc(OC)c(OC)c1	70
COc1cccc(C2CCN(c3ncnc4c3CCNC4)C2)c1OC (centres undefined)	-72*
CN1CCN(c2ncnc3ccc(-c4cccc5[nH]ccc45)cc23)CC1	-76*
COc1ccc2c(c1)OCC(Cc1ccc(OC)c(O)c1)C2=O (centres undefined)	-75*
O=C(C1CC1)N1CCc2c([nH]c3ccccc23)C1c1ccc(F)cc1 (centres undefined)	492
C=CCN1C(=O)CCCC12CCCN(C(=O)Nc1cccc(C)c1)C2 (centres undefined)	12
Cc1cnn(Cc2nc(-c3ccc(NC(=O)c4ccc(F)cc4)cc3)oc2C)c1	-82*
COc1cc2c(cc1OC)CN(C(=O)c1ccc(C)cc1)CC2	-1
CCOC(=O)c1nc(N2CCOCC2)c2ccccc2n1	93
Cc1ccc(-n2cc(CN(C)C(C)c3ccncn3)c(-c3cccc(C)c3)n2)cc1 (centres undefined)	16
O=C(NC12CC3CC(CC(C3)C1)C2)N1CCC2(CC1)Nc1cc(F)ccc1-n1cccc12	-25
O=C(Cc1cccs1)N1CCc2c([nH]c3ccccc23)C1c1ccc(Cl)cc1 (centres undefined)	-118*
O=C(CCN1Cc2ccccc2C1=O)Nc1cnn(Cc2ccc(F)cc2)c1	-15
